In PubChem BioAssay AID2284324 (EPA ToxCast):
Inconclusive results are not listed. Activity calls are given as the source filed them. How the source made its calls: active means hit-call score of the fitted dose curve at least 0.9, where 1 is the maximum; inconclusive means response in the unintended direction; inactive means score below 0.9.

System: Japanese medaka Glucocorticoid Receptor (GR), gene 101170451
Assay: ATG_jmGR_EcoTox2: Attagene TRANS-FACTORIAL EcoTox-2 HepG2 Assay for Japanese medaka Glucocorticoid Receptor (GR)
Protocol: ATG_EcoTox2 is a cell-based, multiplexed assay created by modifying the existing Attagene TRANS-FACTORIAL system to include a panel of nuclear receptors from some or all the following species: human (Homo sapiens), african clawed frog (Xenopus laevis), rainbow trout (Oncorhynchus mykiss), japanese medaka (Oryzias latipes), and zebrafish (Danio rerio). The ECOTOX2-FACTORIAL format uses HepG2, a human liver cell line, with measurements taken at 24 hours after chemical dosing in a 24-well plate. ATG_jmGR_EcoTox2 is one of 29 assay components calculated in the ATG_EcoTox2 assay. It is designed to make measurements of mRNA induction, a form of inducible reporter, as detected with fluorescence intensity signals by Reverse transcription polymerase chain reaction (RT-PCR) and Capillary electrophoresis technology.The assay endpoint ATG_jmGR_EcoTox2 was analyzed in the positive analysis fitting direction relative to DMSO as the negative control and baseline of activity. Using a type of inducible reporter, measures of mRNA for gain-of-signal activity can be used to understand the reporter gene at the transcription factor-level as they relate to the gene for glucocorticoid receptor. Furthermore, this assay endpoint can be referred to as a primary readout, because this assay has produced multiple assay endpoints where this one serves a reporter gene function. To generalize the intended target to other relatable targets, this assay endpoint is annotated to the nuclear receptor intended target family, where the subfamily is steroidal.
Human liver HepG2 cells are transiently transfected with multiple reporter transcription units (MRTUs) in 6-well plates using FuGene 6 reagent (Roche; 3 ml FuGene/1 mg DNA). The MRTU constructs are regulated by a cis-regulating element (promoter). Each RTU expresses a GAL4-UAS that regulates the transcription of a nearby target reporter gene sequence. A major difference between the CIS and TRANS system is that in CIS activities of endogenous TFs are measured, whereas the TRANS assay evaluates changes in activities of exogenous, chimeric NR-Gal4 proteins. […] At the end of 24 hour incubation, total RNA was isolated using TriZol reagent (Invitrogen). The isolated RNA is then reverse-transcribed using oligo(dT) primer and Mo-MLV reverse transcriptase (Invitrogen) with DNAse I (Ambion) treatment for 30 min. The one-tenth of the produced cDNA was amplified by PCR using Taq DNA polymerase (Invitrogen) and two reporter sequence-specific primers. The PCR products were fluorescently labeled by primer extension with 6-arboxyfluorescein (6-FAM) 5'-labeled reporter sequence-specific primer (2 min at 95 C, 20 s at 68 C and 10 min at 72 C) and these products were digested with 5U of HpaI (New England Biolabs) for 2h at 37 C. The fragments were purified using Qiaquick PCR columns (Qiagen), analyzed on an ABI 3130xL genetic analyzer (Applied Biosystems) with peak positions identified by using a set of X-rhodamine (ROX)-labeled MapMarker1000 molecular weight standards (BioVentures). The raw capillary electrophoresis data was processed using Attagraph software (Attagene).

| Structure (SMILES) | outcome | AC50 |
| --- | --- | --- |
| CC(C)(Oc1ccc(C2CC2(Cl)Cl)cc1)C(=O)O (stereo not drawn) | inactive | – |
| Cc1ccc(C)c(OCCCC(C)(C)C(=O)O)c1 | inactive | – |
| CC(C)OC(=O)C(C)(C)Oc1ccc(C(=O)c2ccc(Cl)cc2)cc1 | inactive | – |
| CC(C)(Oc1ccc(CCNC(=O)c2ccc(Cl)cc2)cc1)C(=O)O | inactive | – |
| CC(C)(Oc1ccc(Cl)cc1)C(=O)O | inactive | – |
| C[C@]12C=CC(=O)C=C1CC[C@@H]1[C@@H]2C(=O)C[C@@]2(C)[C@H]1CC[C@]2(O)C(=O)CO | inactive | – |
| Cc1cccc(Nc2cc(Cl)nc(SCC(=O)O)n2)c1C | inactive | – |
| C[C@@H]1C[C@H]2[C@@H]3CCC4=CC(=O)C=C[C@]4(C)[C@@]3(F)[C@@H](O)C[C@]2(C)[C@@]1(O)C(=O)COP(=O)(O)O | – | 14.8 nM (active) |
